# Sampled rows, rich in hits. Any-hit rate of the full collection: about 10%.
# G9a block = G9a (human) methyltransferase inhibition; Q96KQ7; G9a H3K9 monomethylation, AlphaScreen, 2 h; Potency, µM (doses to about 102 µM), for the others: top-dose activity, negative = inhibition, most hits filed as inhibitors; 350,000 tested, 8.8% active; AID 504332; further: potency means the concentration at half of the fitted maximal effect; on the % scale 0 is the no-effect control and ±100 the full control effect; nearly all actives have a fitted effect of over 75% in size
#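 Methyltransferase reactions run at room temperature for 2 h (20 nM enzyme, 500 nM biotin-H3K9 peptide, 20 uM SAM) after a 15 min compound preincubation; product detected by AlphaScreen beads and anti-H3K9me1 antibody.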
# JMJD2A Tudor = inhibitors of human JMJD2A Tudor domain; 390,000 tested, 4.4% active; AlphaScreen JMJD2A-Tudor / H3K4me3 peptide binding; O75164; AID 504339; Potency, µM (series often up to 114 µM), for the others: at the top dose activity change, negative = inhibition, usual class: inhibitors; further: potency means the concentration at half of the fitted maximal effect; on the % scale 0 is the no-effect control and ±100 the full control effect; nearly all actives have a fitted effect of over 50% in size
# Six1-Eya2 blk = blocks human Six1 binding to Eya2; AlphaScreen GST-Six1/His-Eya2 binding, biochemical; active compounds read low; activity change, % (test concentration not listed); 360,000 tested, 0.56% active; AID 651725; in the data active means activity change below about -65%; inconclusive means mostly about -30% to -63%; further: on the % scale 0 is the no-effect control and ±100 the full control effect
#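 GST-Six1 + His-Eya2 (5X stock: 250/500 nM); Tris pH 8.0, 300 mM NaCl, 0.05% BSA, 0.02% Tween 20; GSH donor/Ni acceptor beads; 1 h 37 °C dark; AlphaScreen readout.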
# BAZ2B block = BAZ2B (human) inhibition; AID 504333; Potency, µM (series often up to 114 µM), for inactives: at the highest dose activity change, negative = inhibition, hits mostly inhibitors; 360,000 tested, 4.4% active; Q9UIF8; AlphaScreen BAZ2B-H3K14Ac peptide displacement; further: potency means the concentration at half of the fitted maximal effect; on the % scale 0 is the no-effect control and ±100 the full control effect; nearly all actives have a fitted effect of over 60% in size
#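 Compounds, titrated to a top concentration of 110 uM, were incubated 30 min at room temperature with preformed BAZ2B/acetyl-K14 H3 peptide complex (50 nM each). Proximity signal was measured by AlphaScreen after 20 min with beads.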
# CtBP-E1A inh = inhibitors of CtBP/E1A interaction; AlphaScreen GST-E1A/His-CtBP binding, 1536-well; active compounds read low; activity change, % (test concentration not listed); 340,000 tested, 0.49% active; in the data active means activity change below about -65%; inconclusive means mostly about -30% to -63%; further: on the % scale 0 is the no-effect control and ±100 the full control effect
#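 Homogeneous bead-based format: GST-tagged E1A captured on glutathione donor beads, His-tagged CtBP on nickel acceptor beads; compounds precede bead addition by 2 h at 37 °C.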
# HP1b chromo inh = inhibitors of HP1-beta chromodomain binding to methylated histone tails. AlphaScreen HP1-beta / biotin-H3K9me3 peptide binding. Potency, µM (titrated, usually from 114 µM), inactives show at the highest dose activity change, negative = inhibition, hits mostly inhibitors. 390,000 tested, 0.56% active. AID 540317; further: potency means the concentration at half of the fitted maximal effect; nearly all actives have a fitted effect of over 70% in size
#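 Compound inhibition of the preformed complex between 50 nM HP1-beta and 50 nM biotinylated H3K9me3 peptide was read by AlphaScreen. Buffer was PBS pH 7.4 with 0.01% Tween-20. Incubations ran 30 min at room temperature, with 10 ug/mL donor/acceptor beads.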
# * hit, by the source's call; ? = inconclusive; / = no result given; [ ] = dose if it differs, or a comment. Unless noted, the call rests on the fitted dose curve; in most records, active means well fitted inhibition curve with a large enough effect; inconclusive means small, poorly fitted or top-dose-only effect; inactive means no such curve, though single readings can be large or run the other way.
SMILES,G9a block,JMJD2A Tudor,Six1-Eya2 blk,BAZ2B block,CtBP-E1A inh,HP1b chromo inh
O=C(NNC(=O)C1CC1)c1ccc(F)cc1F,/,-10%,5,/,-1,4%
CC(C)Cn1c(N)c(C(=O)COC(=O)C2CCCCC2)c(=O)n(C)c1=O,?,25µM*,11,1%,-1,-9%
Cc1ccc(S(=O)(=O)NNC(=O)c2cccs2)c(C)c1,-3%[59 µM],-3%,1,9%,-10,16%
O=C(Cn1cnc2c(nc3n2CCCCC3)c1=O)Nc1ccc(F)c(Cl)c1,-23%[59 µM],-7%,/,-3%,/,37%
Cc1ccc2nc(-c3ccc(N=Nc4cc(S(=O)(=O)O)c5ccccc5c4O)cc3)sc2c1S(=O)(=O)O,/,18µM*,/,/,/,14µM*
c1ccc(CN2CCN(Cc3c[nH]c4ccccc34)CC2)cc1,-40%,-22%,-1,-34%,-4,-2%
O=C1c2ccccc2C(Nc2cccnc2)N1Cc1ccc2c(c1)OCO2 (stereo not given),?,-17%,-2,2%,3,12%
Cc1nn(Cc2ccc(Cl)cc2)c(C)c1NC(=O)c1cc(-c2ccco2)on1,?,-24%,5,-7%,1,23%
CS(=O)(=O)N1CCC(C(=O)NCc2ccc(F)cc2)CC1,-18%,-13%,6,0%,/,42%
CCc1ccccc1NC(=O)Cn1c(=O)n(Cc2ccc(OC)cc2)c(=O)c2oc3ccccc3c21,2%[59 µM],-13%,/,-4%,/,6%
Cc1c(C)n(CC(O)CN2CCOCC2)c2ccccc12 (stereo not given),13µM*,22µM*,-4,/,8,71µM*
O=C(NCCc1ccccc1)C(=O)NCC1OCCN1S(=O)(=O)c1ccc2c(c1)OCCO2 (stereo not given),/,-12%,2,-8%,5,42%
CCN(CC)c1ccc(NC(=O)C2CC(=O)N(Cc3ccccc3)C2)cc1 (stereo not given),11µM*,56µM*,-10,45µM*,4,?
CC(C)NC(=O)CSc1nc(Cc2cccs2)nc2ccccc12,25µM*,-31%,-1,1%,8,27%
O=C(NC1CCCC1)C(c1ccc(F)cc1)N(Cc1ccc(F)cc1)C(=O)CCl (stereo not given),45µM*,-23%,16,8%,12,21%
CCCCCC/C=C\CCCCCCCc1cccc(O)c1C(=O)O,3%[2.33 µM],/,/,/,/,/
NC(=S)Nc1cccc(F)c1,?,-2%,7,-10%,5,15%
CCOC(=O)c1ccc(N2C(=O)c3[nH]nc(-c4ccc(C)cc4)c3C2c2cccs2)cc1 (stereo not given),0%[59 µM],-16%,/,/,/,7%
COc1ccc(NC(=O)c2cc(-c3ccco3)on2)cc1OC,50µM*,-17%,-10,2%,-8,-18%
Nc1cc(N)nc(CS)n1,?,-3%,1,-8%,2,73%
CCOC(=O)/C=C/C(=O)OCc1csc(CC(=O)Nc2ccccc2C)n1,29%,0%,8,50µM*,9,50%
COc1ccc(-c2csc(NC(=O)C3CC(=O)N(Cc4ccccc4)C3)n2)cc1OC (stereo not given),50µM*,?,-27,?,-26,-24%
CN1C2CCC1/C(=C/c1cccn1C)C(=O)/C2=C\c1cccn1C,?,45µM*,?,45µM*,-22,?
O=C(N/N=C/c1c(O)ccc2ccccc12)c1cccnc1,22%,50µM*,-67*,-12%,-92*,49%
CCOC(=O)[C@]12CCCC=C1N(Cc1ccco1)C(=O)[C@H](CC(=O)NCc1ccccc1)C2,/,/,-3,/,0,/
SMILES,G9a block,JMJD2A Tudor,Six1-Eya2 blk,BAZ2B block,CtBP-E1A inh,HP1b chromo inh
COc1ccc(C)c2sc(NC(=O)c3ccc(S(=O)(=O)N4CCOCC4)cc3)nc12,-20%[59 µM],-21%,/,5%,/,13%[57 µM]
Cc1nc2ccccc2nc1CN1CCC(CO)(CC2CCCCO2)CC1 (stereo not given),5%,-19%,9,-3%,5,39%
COc1cccc(C(=O)Nc2ccc3c(c2)OC[C@H](C)N(C(=O)C2CCCC2)C[C@@H](C)[C@@H](OC)CN(C)C3=O)c1,/,/,0,/,2,/
O=C(Cn1ccc2ccccc2c1=O)NCC(=O)N1CCCCC1,5%,-18%,9,12%,3,-14%
O=C(Nc1cccs1)Nc1c(F)c(F)c(F)c(F)c1F,25%[59 µM],-31%,0,?,-16,5%
CCc1ccc(NC(=O)Cn2c3[n+](c4c(F)c(F)ccc42)CCCCC3)cc1,?,-1%,1,-23%,-7,30%
Nn1cnnc1SC1CCCCC1NS(=O)(=O)c1ccccc1 (stereo not given),?,-21%,16,71µM*,-4,7%
Cn1c(N)c(C(=O)COC(=O)COc2cccc(Br)c2)c(=O)n(C)c1=O,/,6%,-6,/,2,55%
COc1cc(C(=O)Oc2c(Sc3ccccc3)c(C)nn2-c2ccccc2)cc(OC)c1OC,4µM*,-2%,/,-25%,/,64%
COc1cc(C)ccc1OCCCCN1CC(C)OC(C)C1 (stereo not given),8.9µM*,35µM*,-15,50µM*,-8,?
COc1ccc2c(c1)c1c(c(=O)n(-c3ccccc3C)c(=O)n1C)n2C,-22%[59 µM],-14%,/,-3%,/,-4%
CCC(=O)Nc1ccc(N2CCCCC2)cc1,-45%[12.7 µM],-14%,0,1%,0,2%
COc1ccc(/C=C2/C(=O)ON=C2C)cc1Br,?,-29%,14,-17%,10,14%
COCCNC(=O)CSc1nc2nn(-c3ccccc3)c(=O)c-2c2n1CCCCC2,7%,56µM*,3,-3%,3,-12%
COc1ccc(N(C)C(=O)c2cn(C3CCCCC3)c(=O)c3c2c2ccccc2n3C)cc1,-34%[59 µM],?,/,-30%,/,15%
Cc1cc2c(cc1S(=O)(=O)N(C)CC(=O)Nc1cccc(C#N)c1)OCC(=O)N2,-6%[59 µM],8%,/,-1%,/,34%
CCCNC(=O)C1(C)CCCN(C(=O)c2ccc3sccc3c2)C1 (stereo not given),/,/,-2,/,1,/
CCC(C)(C)n1nnnc1C(c1cc2ccc(OC)cc2[nH]c1=O)N1CCc2ccccc2C1 (stereo not given),2.5µM*,-29%,-3,-14%,-8,39%
Cc1ccc(Sc2c(C)nn(-c3ccccc3)c2OC(=O)C(C)(C)C)cc1,10µM*,26%,/,17%,/,109%
COc1cccc(/C=N/NC(=O)CNC(=O)COc2ccccc2)c1O,46%,-16%,-83*,-1%,?,18%
CNc1ccc(S(=O)(=O)NCC(=O)NCCCc2ccccc2)cc1[N+](=O)[O-],40µM*,?,0,50µM*,-5,1%
CC1(C)Cc2ccccc2C(/C(=N\Nc2cccc(Cl)c2)C(N)=O)=N1,?,35µM*,?,25µM*,?,?
Cc1sc(NC(=O)/C=C/c2ccco2)c(C(=O)O)c1C,45µM*,-6%,-4,?,1,9%
COc1ccc(OCC(O)CN2CCN(c3ccc(Cl)cc3)CC2)cc1 (stereo not given),2%,-11%,-9,-13%,/,35%
O=C(O)Cc1sc(Nc2ccc(F)cc2)nc1-c1cccs1,8.9µM*,?,0,?,4,?

# Bioassay records from PubChem.
